# Test results from the supplement of paper PMC11060735.
# Values joined by “and” are separate entries in the source; they are usually repeats but may differ in a detail not shown here. Equal entries are not always repeated. Structures can show the parent of a compound that is named as a salt. In all, about 1,800 compounds went through this assay and about 50 (3%) showed activity. The list comes from a sample in which actives are over-represented; it also holds similar structures and randomly drawn compounds. A number with no mark means an inactive call.
# Test system: mouse p16Ink4a+/- lung fibroblasts (INKBRITE, bleomycin-injured)
# Assay: percentage of GFP+ (p16Ink4a+) fibroblasts among all cells in well; higher = less depletion of p16Ink4a+ cells, active = 20 or less
# Conditions: 1 µM; 3 days
row,SMILES,percentage of GFP+
1,CC(=O)NC[C@H]1CN(c2ccc(N3CCOCC3)c(F)c2)C(=O)O1 [Linezolid],52.5%
2,O=C(/C=C/c1ccc(CN(CCO)CCc2c[nH]c3ccccc23)cc1)NO [Dacinostat],4.88% (active)
3,Cn1c(=O)c2c(ncn2CC2OCCO2)n(C)c1=O [Doxofylline],41%
4,CCC[C@H](NC(=O)/C(C#N)=C/c1cccc(Br)n1)c1ccccc1 [Degrasyn],13.1% (active)
5,Clc1ccc(C2(c3ccc(-c4cn[nH]c4)cc3)CCNCC2)cc1,43.8%
6,CC(=O)O/N=C1/C(=O)N(Cc2cc(Cl)ccc2Cl)c2ccc(Cl)cc21,51.6%
7,Cc1[nH]c2ccccc2c1CCNC(=O)c1cccs1 [N-[2-(2-methyl-1H-indol-3-yl)ethyl]thiophene-2-carboxamide],39.3%
8,CCNC1=N[C@@H]2[C@@H](O)[C@H](O)[C@@H](CO)O[C@@H]2S1 [Thiamet G],56.9%
9,CN1CCN(C2=Nc3ccccc3Oc3ccc(Cl)cc32)CC1 [Loxapine],51.2%
10,O=C(O)CCCc1c[nH]c2ccccc12 [3-Indolebutyric Acid],48.2%
11,CC(C)C1CCC(C(=O)N[C@H](Cc2ccccc2)C(=O)O)CC1 (some centres not stated) [Nateglinide],46.5%
12,COc1cc(-c2ncn(/C=C\C(=O)OC(C)C)n2)cc(C(F)(F)F)c1,14.1% (active)
13,CC(=O)SCC(Cc1ccccc1)C(=O)NCC(=O)OCc1ccccc1 (configuration not stated) [Racecadotril],45%
14,CNC(=O)c1cc(Oc2ccc(NC(=O)Nc3cc(C(C)(C)C)nn3-c3ccc4ncccc4c3)c(F)c2)ccn1 [Rebastinib],39.9%
15,Nc1ccccc1NC(=O)c1ccc(CNc2nccc(-c3cccnc3)n2)cc1 [Mocetinostat],12.6% (active)
16,CN(C)Cc1ccc(S(=O)(=O)n2ccc(/C=C/C(=O)NO)c2)cc1 [Resminostat],37.1%
17,CC(C)CN(C[C@@H](O)[C@H](Cc1ccccc1)NC(=O)O[C@H]1CO[C@H]2OCC[C@H]21)S(=O)(=O)c1ccc(N)cc1 [Darunavir],45.7%
18,COC(=O)[C@H](Cc1ccccc1)NC(=O)[C@@H](N)CC(=O)O [Aspartame],44.2%
19,CC(C)c1cc(C(=O)N2Cc3ccc(CN4CCN(C)CC4)cc3C2)c(O)cc1O [Onalespib],9.46% (active)
20,NC(Cc1c[nH]c2ccc(O)cc12)C(=O)O (configuration not stated) [5-hydroxytryptophan (5-HTP)],41.1%
21,O=S(=O)(c1cccc2cnccc12)N1CCCNCC1 [Fasudil Hydrochloride],48.7%

row,SMILES,percentage of GFP+
1,CCc1cnn2c(NCc3ccc[n+]([O-])c3)cc(N3CCCC[C@H]3CCO)nc12 [Dinaciclib],13% (active)
2,CN(C)CCOC(c1ccccc1)c1ccccc1 [Diphenhydramine],47.9%
3,CC(C)n1c(/C=C/[C@@H](O)C[C@@H](O)CC(=O)O)c(-c2ccc(F)cc2)c2ccccc21 [Fluvastatin],19.7% (active)
4,COc1ccc2c(c1)c(C1=C(c3c[nH]c4ccccc34)C(=O)NC1=O)cn2CCCN(C)C,60.7%
5,"Cc1ccc(NC(=O)c2ccc(CN3CCN(C)CC3)cc2)cc1Nc1nccc(-c2cccnc2)n1 [Imatinib, Imatinib Mesylate]",32.5% and 39%
6,O=C1c2c(O)cccc2[C@H]([C@@H]2O[C@H](CO)[C@@H](O)[C@H](O)[C@H]2O)c2cc(CO)cc(O)c21 [Aloin],20.8%
7,COc1ccc(-c2ccc3c(N4CCOCC4)nc(N4C[C@@H](C)O[C@@H](C)C4)nc3n2)cc1CO,23.7%
8,"CC(=O)[C@]1(O)Cc2c(O)c3c(c(O)c2[C@@H](O[C@H]2C[C@H](N)[C@H](O)[C@H](C)O2)C1)C(=O)c1ccccc1C3=O [Idarubicin, Idarubicin Hydrochloride]",19.9% (active)
9,Cc1nn(-c2ccccc2)c(C)c1/C=N/N1CCN(Cc2ccccc2)CC1,48.6%
10,COc1cc(NC(=O)c2ccc(-c3ccc(Cl)cc3)o2)cc(OC)c1,52%
11,CN[C@@H](C)C(=O)N[C@H](C(=O)N1CCC[C@H]1C(=O)Nc1snnc1-c1ccccc1)C1CCCCC1,21.9%
12,CCN(Cc1ccncc1)C(=O)C(CO)c1ccccc1 (configuration not stated) [Tropicamide],49.3%
13,CN(NC(=O)CC(=O)NN(C)C(=S)c1ccccc1)C(=S)c1ccccc1 [Elesclomol],12% (active)
14,COc1ccc(-c2cc(=O)c3c(O)cc(O)cc3o2)cc1O [Diosmetin],42.4%
15,N#CC[C@H](C1CCCC1)n1cc(-c2ncnc3[nH]ccc23)cn1 [Ruxolitinib],44.6%
16,O=C(c1ccccc1)c1ccc2n1CCC2C(=O)O (configuration not stated) [Ketorolac],38.6%
17,CC#C[C@]1(O)CC[C@H]2[C@@H]3CCC4=CC(=O)CCC4=C3[C@@H](c3ccc(N(C)C)cc3)C[C@@]21C [Mifepristone],46.9%
18,CCCCc1nc2cc(/C=C/C(=O)NO)ccc2n1CCN(CC)CC [Pracinostat],24.8%
19,Cn1cc(CNCC2CCN(c3ncc(C(=O)NO)cn3)CC2)c2ccccc21 [Quisinostat],1.92% (active)
20,COc1ccc2cc(-c3[nH]c(-c4ccc(S(C)=O)cc4)nc3-c3ccncc3)ccc2c1 (configuration not stated) [Tie2 kinase inhibitor],43.3%
21,Clc1cccc(Cl)c1NC1=NCCN1 [Clonidine],51.5%

row,SMILES,percentage of GFP+
1,Cc1cc(Nc2cc(CN3CCOCC3)c3nc(C)c(Cc4ccc(Cl)cc4F)n3n2)[nH]n1,43.7%
2,CC(=O)Nc1ccc(C(=O)Nc2ccccc2N)cc1 [Tacedinaline],34.9%
3,COc1ccc(C[C@H](NC(=O)[C@H](C)NC(=O)CN2CCOCC2)C(=O)N[C@@H](Cc2ccccc2)C(=O)[C@]2(C)CO2)cc1,11.6% (active)
4,CCCOc1ccc(C(=O)OCCN(CC)CC)cc1N [Proparacaine],37.1%
5,CC[C@H](/C=C/[C@@H](C)[C@@H]1CC[C@H]2[C@@H]3CC=C4C[C@@H](O)CC[C@]4(C)[C@@H]3CC[C@@]21C)C(C)C [Stigmasterol],44.8%
6,Cc1nc2n(c(=O)c1CCN1CCC(c3noc4cc(F)ccc34)CC1)CCCC2 [Risperidone],42.6%
7,COc1cccc2c1C(=O)c1c(O)c3c(c(O)c1C2=O)C[C@@](O)(C(=O)CO)C[C@@H]3O[C@H]1C[C@H](N)[C@H](O)[C@H](C)O1 [Doxorubicin],25.2%
8,Nc1ccccc1NC(=O)c1ccc(CNC(=O)OCc2cccnc2)cc1 [Entinostat],32%
9,OC(CC1c2ccccc2-c2cncn21)C1CCCCC1 (configuration not stated),43%
10,CN(C)CCN(Cc1ccccc1)c1ccccn1 [Tripelennamine],45.6%
11,O=C(O)c1cc(N=Nc2ccc(O)c(C(=O)O)c2)ccc1O [Olsalazine],43.3%
12,CC(C)(C)c1ccc(C(=O)CCCN2CCC(OC(c3ccccc3)c3ccccc3)CC2)cc1 [Ebastine],56.5%
13,C#Cc1cccc(Nc2ncnc3cc(OCCOC)c(OCCO)cc23)c1,54.2%
14,C[C@@H]1CN(CC(=O)Nc2ccc3c(c2)Cc2cccc(-c4cc(=O)cc(N5CCOCC5)o4)c2S3)C[C@H](C)O1,44.7%
15,C[C@@]1(c2cc(-c3cncnc3)c(F)cc2F)CCSC(N)=N1,36.4%
16,Nc1cccc2c1C(=O)N(C1CCC(=O)NC1=O)C2=O (configuration not stated) [Pomalidomide],46.7%
17,CC(C)C[C@H](NC(=O)CNC(=O)c1cc(Cl)ccc1Cl)B(O)O [Ixazomib],4.65% (active)
18,Cn1cc(C2=C(c3cn(CCCSC(=N)N)c4ccccc34)C(=O)NC2=O)c2ccccc21,58.4%
19,COc1cc2nc(N3CCN(C(=O)C4COc5ccccc5O4)CC3)nc(N)c2cc1OC (configuration not stated) [Doxazosin],44.1%
20,COC(=O)[C@H](c1ccccc1Cl)N1CCc2sccc2C1 [Clopidogrel],36.5%
